Most compounds without a hit are left out; they make up all but 21% or so of the library.
DRD3 agonist: agonists of human D3 dopamine receptor. P35462. hit rate 0.58% among 410,000. D3R DiscoveRx beta-arrestin cells, luminescence, 90 min. AID 652048. max activation, %; in the data active = max activation above about 30%; also: 0% is about no effect
Target sequence (P35462 whole entry, looked up): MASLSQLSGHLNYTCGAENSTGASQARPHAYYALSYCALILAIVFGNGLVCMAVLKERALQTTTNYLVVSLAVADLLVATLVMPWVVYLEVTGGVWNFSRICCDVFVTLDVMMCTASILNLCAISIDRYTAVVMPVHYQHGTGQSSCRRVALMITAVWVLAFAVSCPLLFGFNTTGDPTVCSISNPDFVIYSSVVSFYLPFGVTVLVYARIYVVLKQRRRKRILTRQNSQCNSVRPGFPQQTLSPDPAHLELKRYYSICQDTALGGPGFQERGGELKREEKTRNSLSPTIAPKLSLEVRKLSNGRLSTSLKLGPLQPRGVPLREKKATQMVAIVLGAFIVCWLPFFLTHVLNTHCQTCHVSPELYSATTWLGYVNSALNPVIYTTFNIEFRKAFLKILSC
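Cells at 1500/well, incubated overnight, then treated with pinned compounds (dopamine as control) for 90 min at 37 degrees C. DiscoveRx reagent added for 30 - 60 minutes at room temperature; luminescence read.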
IL1B secr inh: blocks inflammasome-driven IL-1 beta release. THP-1 LPS/ATP IL-1B secretion, AlphaLISA, 16 h; active compounds read low. activity change, % at 57.5 µM. hit rate 4.7% among 360,000; in the data active = activity change below about -50%; inconclusive = mostly about -30% to -49%; also: % is scaled to controls: 0 for no effect and ±100 for the full control effect
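THP-1 cells pretreated 1 hr with compounds (up to 57.5 uM final), then stimulated with LPS (250 ng/mL final) plus ATP (1.25 mM final); secreted IL-1B measured by AlphaLISA after 16 hr, decreased signal indicating inhibition.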
DT40 TDP1 no CPT: qHTS for Inhibitors of human tyrosyl-DNA phosphodiesterase 1 (TDP1): qHTS in cells in absence of CPT; DT40 Tdp1-/- hTDP1 cells, no CPT, ATP luminescence, 48 h; Potency, µM (doses to about 46.2 µM), without a hit: at the top dose activity change, negative = growth inhibition, actives largely listed as inhibitors; hit rate 15% among 420,000; AID 686978, 2013; also: potency is read from the fitted curve at half-maximal effect; % is scaled to controls: 0 for no effect and ±100 for the full control effect; nearly all actives have a fitted effect of over 55% in size
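Chicken DT40 Tdp1-/- cells stably complemented with human TDP1 were seeded at 400 cells/well with DMSO in place of 20 nM camptothecin. After compound pinning, cells grew at least 48 hr at 37 °C; viability read by CellTiter-Glo luminescence.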
D3 antag: blocks the human D3 dopamine receptor; D3R cells, DiscoveRx beta-arrestin luminescence, antagonist mode; active compounds read low; max response, negative = inhibition, %; hit rate 2.5% among 360,000; AID 652054; in the data active = max response below about -50%; inconclusive = no clear call, values can overlap the other calls; also: % is scaled to controls: 0 for no effect and ±100 for the full control effect
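Cells plated overnight at 1500 cells/well, then exposed to library compounds with dopamine controls for 90 minutes at 37 degrees C. DiscoveRx reagent added for 30–60 minutes at room temperature; luminescence read, quantitative HTS format.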
DT40 TDP1 CPT: growth inhibition of DT40 Tdp1-/-;hTDP1 cells with camptothecin (screen for TDP1 inhibitors); Potency, µM (series often up to 46.2 µM), without a hit: top-dose activity change, negative = growth inhibition, most hits filed as inhibitors; hit rate 12% among 420,000; AID 686979; chicken DT40 Tdp1-/-;hTDP1 cells + 20 nM CPT, ATP luminescence, 48 h; also: potency is read from the fitted curve at half-maximal effect; % is scaled to controls: 0 for no effect and ±100 for the full control effect; nearly all actives have a fitted effect of over 55% in size
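Cell growth measured by CellTiter-Glo luminescence after a minimum 48 h, 37 C compound exposure with 20 nM CPT in Tdp1-knockout DT40 cells stably expressing hTDP1, seeded 400/well; qHTS titration format.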
ClpP mod: qHTS Assay for Activators of ClpP; hit rate 1.9% among 340,000; Potency, µM (series often up to 57.5 µM), inactives show top-dose activity change, negative = active; purified B. subtilis ClpP, FRET peptide cleavage, 20 min; ATP-dependent Clp protease proteolytic subunit (Bacillus subtilis (strain 168)), P80244; active = well fitted falling curve with a large enough effect; inconclusive = small, poorly fitted or top-dose-only effect; inactive = no such curve, though single readings can be large or run the other way; also: potency is read from the fitted curve at half-maximal effect; the source files actives as falling curves though it sought activators and does not explain the sign; nearly all actives have a fitted effect of over 65% in size
Target sequence (P80244 whole entry, looked up): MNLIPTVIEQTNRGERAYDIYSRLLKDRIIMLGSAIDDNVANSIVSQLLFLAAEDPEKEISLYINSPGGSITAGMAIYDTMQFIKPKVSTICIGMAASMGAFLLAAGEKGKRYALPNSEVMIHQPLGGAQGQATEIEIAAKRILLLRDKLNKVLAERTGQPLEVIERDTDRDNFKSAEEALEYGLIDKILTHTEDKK
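FRET quenching reversal measured ClpP activation: 10 microg/mL B. subtilis ClpP at pH 8 with the FRET-FV decapeptide, read at 430 nm after 320 nm excitation. The 20-min minus 0-min signal was scaled between DMSO/no-enzyme wells and ADEP (5.8 microM final).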
Starred values were filed as active, the others as inactive; i = inactive; ? = inconclusive; / = no result given; [ ] = another dose, or the depositor's remark. Unless noted, calls follow the shape of the dose curve; as a rule, active = well fitted inhibition curve with a large enough effect; inconclusive = small, poorly fitted or top-dose-only effect; inactive = flat fitted curve, though single readings scatter.

SMILES	DRD3 agonist	IL1B secr inh	DT40 TDP1 no CPT	D3 antag	DT40 TDP1 CPT	ClpP mod
O=C1Cc2c(-c3ccccc3)cc(-c3cccc(Cl)c3)nc2-c2ccccc2N1	6	0	?	52	21µM*	25%
O=c1c(-c2ccc(O)cc2)coc2c(C3OC(CO)C(O)C(O)C3O)c(O)ccc12 (centres undefined)	/	/	-4%	/	-7%	/
Cc1c(C(=O)NC2CCCc3ccccc32)oc2ccc(S(=O)(=O)N3CCCCC3)cc12 (centres undefined)	1	23	?	6	0.26µM*	2%
CCCn1cc(S(=O)(=O)c2ccccc2)c(=O)c2cc(CC)ccc21	5	-50*	5%	5	6%	-11%
Cc1cc(N2CCN(c3ccc(F)cc3)CC2)nc(-c2ccccc2)n1	-3	-20	8.2µM*	1	9.2µM*	-5%
CN(C)c1ccc(CNn2cnnc2SCC(=O)NC(C)(C)C)cc1	8	-1	-7%	2	6%	-5%
CC1(C(=O)NS(=O)(=O)c2ccc(C#N)cc2)CCN1C(=O)Cc1cccc2ccccc12 (centres undefined)	5	14	-1%	34	-14%	1%
CN(Cc1ccccc1)C(=O)C1CCN(S(=O)(=O)c2cccc3nsnc23)CC1	-6	-14	?	23	?	1%
COc1ccc(Br)c(C(=O)OCC(=O)NC2CCCCCC2)c1	-3	0	12%	11	?	-1%
CCc1cc(C(c2ccc(OC)c(OC)c2)N2CCOCC2)c(NC(=O)c2ccccc2)s1 (centres undefined)	-1	-124*	21µM*	0	?	-12%
CCOC(=O)/C=c1\s/c(=C\c2ccc(C(=O)OC)cc2)c(=O)n1CC(=O)Nc1ccccc1	5	3	?	5	16µM*	1%
COc1ccc(C(=O)N(CC(=O)Nc2sc(C)c(C)c2C(N)=O)C2CCCC2)cc1	-2	6	?	-11	?	/
Cc1ccc(C(=O)NCC(c2ccco2)N2CCCCC2)s1 (centres undefined)	-8	12	?	?	?	-1%
Cc1ccccc1C(=O)Nc1ccc2c(c1)CCCN2C(=O)c1cccs1	4	?	?	4	18µM*	0%
CCCn1c(=S)[nH]c2cc(C(=O)N3CCN(c4ccc(F)cc4)CC3)ccc2c1=O	4	14	-8%	14	?	2%
CCN(CC)C(=O)c1cccc(-c2csc(C(C)(NC(C)=O)c3ccccc3)n2)c1 (centres undefined)	8	-5	?	2	?	-1%
O=C(NNC(=S)NC(=O)c1cccc([N+](=O)[O-])c1)c1ccc(O)cc1	2	15	5%	-4	-1%	-2%
O=C(CCNC(=O)N1CC(=O)Nc2ccccc21)Nc1ccc(F)c(Cl)c1	-6	4	1%	-22	-2%	1%
CN(C(=O)COC(=O)c1cnc(Cl)c(Cl)c1)C1CCCCC1	-6	-96*	-26%	?	-28%	/
CCOC(=O)C1=C(C)Nc2ncnn2C1/C=C/c1ccccc1 (centres undefined)	-7	51	?	?	?	-1%
Cc1ccc(-n2c(C)c3c(C)nnc(C)c3c2C)cc1N	-8	18	?	-26	21µM*	1%
CCN1C/C(=N\S(=O)(=O)/N=C2\CN(CC)C(=O)N2CC)N(CC)C1=O	3	19	15%	-10	-7%	2%
COc1cc(CN2CCc3c([nH]c4ccccc34)C2)cc(OC)c1	-16	-6	?	-68*	?	1%
CCOC(=O)C(NC(=O)C1C(C)N1S(=O)(=O)c1ccc(C)cc1)C(=O)OCC (centres undefined)	0	3	12%	3	1%	-1%
CCCOc1ccc(-c2c(C(=O)N/N=C(\C)COc3ccccc3)nnn2-c2nonc2N)cc1	-2	16	9%	1	-28%	-6%
SMILES	DRD3 agonist	IL1B secr inh	DT40 TDP1 no CPT	D3 antag	DT40 TDP1 CPT	ClpP mod
O=C(Cn1cncc1-c1ccc([N+](=O)[O-])cc1)Nc1ccccc1F	-3	49	-16%	-13	?	0%
COc1ccc(OC)c(NC(=O)Nc2cccnc2)c1	-8	-21	3%	?	0%	0%
O=C1Cc2ccccc2Sc2cc(OCCCN3CCCCC3)ccc21	-6	0	?	-53*	?	-1%
NCCO	10	/	7%[92.5 µM]	/	6%[92.5 µM]	/
O=C(c1noc2c1CCCC2)N1CCCC(N2CCN(c3ccccc3F)CC2)C1 (centres undefined)	-1	0	?	-23	29µM*	0%
CCC(C)OC(=O)/C(C#N)=C\c1ccc(-c2cccc(C(F)(F)F)c2)o1 (centres undefined)	-16	/	?	/	-26%	-1%
CCOc1ccc(N(CC(=O)Nc2cccc(N(C)S(C)(=O)=O)c2)S(=O)(=O)c2ccccc2)cc1	-19	-14	?	-5	21µM*	0%
CCC(C)Sc1nc2c(c(=O)[nH]1)C(c1cccs1)C1=C(CCCC1=O)N2 (centres undefined)	12	-10	21µM*	45	?	-4%
C=CCN(CC=C)c1ccc(/C=C/c2ccnc3ccccc23)cc1	/	/	?	/	18µM*	-7%
Cc1[nH]c2ccc(-c3nnc(SCC(=O)c4ccccc4F)o3)cc2c1C	6	7	18µM*	31	-72%	-2%
N/C(=N\OC(=O)CCC1CCCC1)c1cccnc1	3	-3	5%	-3	13%	-1%
COc1ccc(C(CNS(=O)(=O)c2ccc(NC(C)=O)c(OC)c2)N2CCCC2)cc1 (centres undefined)	-2	13	-6%	-54*	-17%	2%
CSc1ccc(Cn2c(C)c(C(=O)NCCC#N)sc2=O)cc1	5	-10	-26%	-8	-11%	-5%
Cc1cc(C(=O)Cn2nc(C(=O)O)c3ccccc3c2=O)c(C)n1CCc1ccc(Cl)cc1	7	-26	?	52	21µM*	-5%
Cc1cccc(NC(=S)N2CCN(S(C)(=O)=O)CC2)c1	-1	12	2%	-3	-1%	0%
CCN(CC)c1ccc2cc(-c3nc(-c4ccccc4F)no3)c(=O)oc2c1	4	/	?	/	-16%	25µM*
Cc1cc(SCC(=O)Nc2ccc(O)cc2)n2ncc(-c3ccccc3)c2n1	15	-51*	-2%	10	-30%	12%
CCN(CC)c1ccc(/C=C(/C#N)c2nc3ccc(C)cc3[nH]2)c(OC(C)C)c1	-28	?	21µM*	?	15µM*	-1%
Oc1cccc(/C=N/N2CCCCC2)c1O	1	-3	?	7	-24%	2%
CN(C)S(=O)(=O)Oc1cccc(C(=O)Nc2ccc(Cl)c(Cl)c2)c1	5	-88*	10µM*	-53*	7.3µM*	-6%
COc1cc(-c2nc(CN3CCN(C(=O)c4ccco4)CC3)c(C)o2)ccc1F	-1	0	-12%	1	-26%	-3%

Bioassay records as filed in PubChem BioAssay.
